Measured values from ChEMBL document CHEMBL3988442, “University of Dundee, Small-Polar-MMV Screening Library” (2021).
For part of these data: Measured potencies and affinities stand elsewhere.

Key:
Design in all cases: scale not given: direction of the effect not stated beside the values
[1] = molecular target: Protein translocase subunit SecA (Escherichia coli (strain K12)) (UniProt P10408); test: Assay to Identify E. coli SecA ATPase Inhibitors; assay type: functional; details: 30 µM
[2] = molecular target: T1, Ubiquitin-activating enzyme e1, putative (Leishmania donovani (strain BPK282A1)) (UniProt E9BSI1); test: Leishmania donovani Ubiquitin Activating Enzyme (LdE1); assay type: functional; details: 30 µM
T1 sequence (whole entry): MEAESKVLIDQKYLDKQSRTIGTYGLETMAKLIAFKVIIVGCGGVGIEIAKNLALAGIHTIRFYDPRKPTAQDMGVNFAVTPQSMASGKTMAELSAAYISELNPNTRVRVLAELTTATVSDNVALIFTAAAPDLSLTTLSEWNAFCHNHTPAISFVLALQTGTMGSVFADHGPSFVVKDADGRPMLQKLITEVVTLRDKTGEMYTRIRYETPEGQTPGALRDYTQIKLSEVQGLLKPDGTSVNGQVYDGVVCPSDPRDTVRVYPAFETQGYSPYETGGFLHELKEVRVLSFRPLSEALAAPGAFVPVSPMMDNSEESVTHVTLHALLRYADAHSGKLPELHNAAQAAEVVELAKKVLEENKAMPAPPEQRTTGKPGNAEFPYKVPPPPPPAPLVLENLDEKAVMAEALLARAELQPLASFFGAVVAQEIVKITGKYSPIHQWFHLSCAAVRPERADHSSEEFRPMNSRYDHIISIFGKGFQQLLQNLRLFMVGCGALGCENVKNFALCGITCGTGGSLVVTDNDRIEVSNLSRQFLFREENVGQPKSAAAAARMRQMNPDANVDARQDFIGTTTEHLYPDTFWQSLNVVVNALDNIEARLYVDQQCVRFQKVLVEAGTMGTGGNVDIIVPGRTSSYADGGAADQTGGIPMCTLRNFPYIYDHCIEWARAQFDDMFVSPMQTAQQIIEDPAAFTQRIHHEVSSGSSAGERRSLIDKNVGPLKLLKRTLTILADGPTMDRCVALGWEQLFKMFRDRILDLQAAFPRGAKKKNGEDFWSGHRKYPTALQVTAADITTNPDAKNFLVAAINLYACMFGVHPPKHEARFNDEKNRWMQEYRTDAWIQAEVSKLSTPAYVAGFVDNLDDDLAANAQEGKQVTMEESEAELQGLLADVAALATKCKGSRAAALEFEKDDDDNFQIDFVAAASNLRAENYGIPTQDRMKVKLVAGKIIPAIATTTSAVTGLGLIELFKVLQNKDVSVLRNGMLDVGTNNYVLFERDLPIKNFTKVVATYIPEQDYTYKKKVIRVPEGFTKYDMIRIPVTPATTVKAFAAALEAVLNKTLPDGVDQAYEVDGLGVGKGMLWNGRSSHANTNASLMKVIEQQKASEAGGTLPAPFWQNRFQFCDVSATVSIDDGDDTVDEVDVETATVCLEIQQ

[3] = molecular target: AMP-activated protein kinase, AMPK (Homo sapiens) (UniProt P54646+O43741+P54619+Q9UGJ0+Q9Y478+Q13131+Q9UGI9); test: AMP-dependent Kinase enzyme assay. An in vitro enzyme assay that detects ADP turnover that is directly proportional to AMPK activity. This uses naive AMPK that is activated during the assay with MK-8722; assay type: functional; details: 30 µM
[4] = molecular target: Sialic acid-binding Ig-like lectin 9 (Homo sapiens) (UniProt Q9Y336); test: Hs-Siglec9 ALPHAscreen SOP 20170721; details: 10 µM
Sialic acid-binding Ig-like lectin 9 (Homo sapiens), sequence (Q9Y336 whole entry): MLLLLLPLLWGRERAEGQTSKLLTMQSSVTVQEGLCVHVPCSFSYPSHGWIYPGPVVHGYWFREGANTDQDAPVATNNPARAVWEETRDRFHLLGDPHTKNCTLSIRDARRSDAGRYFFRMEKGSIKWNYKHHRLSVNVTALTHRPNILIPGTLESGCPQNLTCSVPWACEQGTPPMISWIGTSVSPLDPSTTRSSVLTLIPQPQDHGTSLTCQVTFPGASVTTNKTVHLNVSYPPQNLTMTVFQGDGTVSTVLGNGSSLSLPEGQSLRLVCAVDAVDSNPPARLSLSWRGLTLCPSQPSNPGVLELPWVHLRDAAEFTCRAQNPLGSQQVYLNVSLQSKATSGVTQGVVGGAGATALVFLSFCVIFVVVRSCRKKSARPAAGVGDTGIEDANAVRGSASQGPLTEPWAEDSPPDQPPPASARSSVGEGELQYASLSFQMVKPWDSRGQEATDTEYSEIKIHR

Trypanosoma cruzi = test: Trypanosoma cruzi phosphomannomutase and mannose-1-phosphate guanylyltransferase assay; assay type: functional; details: 10 µM
[5] = molecular target: T2, Arginase-2, mitochondrial (Homo sapiens) (UniProt P78540); test: in vitro enzyme assay to detect the production of urea directly proportional to the activity of Arginase II; assay type: functional; details: 33.3 µM; further: in the data most compounds retested in dose-response had high values
T2 sequence (whole entry): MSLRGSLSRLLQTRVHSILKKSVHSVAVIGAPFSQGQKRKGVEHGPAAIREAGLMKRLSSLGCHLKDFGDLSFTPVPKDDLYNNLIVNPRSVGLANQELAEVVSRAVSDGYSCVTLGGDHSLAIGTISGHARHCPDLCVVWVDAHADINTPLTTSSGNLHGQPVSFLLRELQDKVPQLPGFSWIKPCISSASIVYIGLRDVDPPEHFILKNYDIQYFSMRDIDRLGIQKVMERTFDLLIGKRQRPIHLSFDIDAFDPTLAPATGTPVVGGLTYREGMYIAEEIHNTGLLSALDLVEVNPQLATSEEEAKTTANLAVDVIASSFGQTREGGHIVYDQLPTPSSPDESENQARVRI

[6] = molecular target: T3, Proteasome subunit beta (Trypanosoma cruzi) (UniProt O96673); test: Trypanosoma cruzi proteasome chymotrypsin-like activity (TcProtChymo) assay.; further: in the data most compounds retested in dose-response had high values; assay type: functional; details: 9.37 µM
T3 sequence (whole entry): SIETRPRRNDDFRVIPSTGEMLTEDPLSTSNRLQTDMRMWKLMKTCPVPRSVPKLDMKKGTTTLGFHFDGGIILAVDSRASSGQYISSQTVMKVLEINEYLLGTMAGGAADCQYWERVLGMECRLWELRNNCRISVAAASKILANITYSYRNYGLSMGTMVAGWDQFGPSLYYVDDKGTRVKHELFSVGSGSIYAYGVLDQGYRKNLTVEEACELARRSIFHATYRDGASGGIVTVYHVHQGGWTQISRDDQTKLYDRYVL

Homo sapiens = species on record: Homo sapiens; test: To identify inhibition of the IFN signalling (Jak-Stat) pathway via expression of an eGFP reporter gene under the control of an IFN-stimulated response element (ISRE) containing MxA promoter.; assay type: functional; details: 30 µM
[7] = molecular target: T4, Tyrosyl-tRNA synthetase, putative (Trypanosoma cruzi (strain CL Brener)) (UniProt Q4DSP6); test: Trypanosoma cruzi tyrosyl tRNA synthetase (TcYRS) _High Tyrosine SOP; assay type: functional; details: 30 µM; further: in the data most compounds retested in dose-response had high values
T4 sequence (whole entry): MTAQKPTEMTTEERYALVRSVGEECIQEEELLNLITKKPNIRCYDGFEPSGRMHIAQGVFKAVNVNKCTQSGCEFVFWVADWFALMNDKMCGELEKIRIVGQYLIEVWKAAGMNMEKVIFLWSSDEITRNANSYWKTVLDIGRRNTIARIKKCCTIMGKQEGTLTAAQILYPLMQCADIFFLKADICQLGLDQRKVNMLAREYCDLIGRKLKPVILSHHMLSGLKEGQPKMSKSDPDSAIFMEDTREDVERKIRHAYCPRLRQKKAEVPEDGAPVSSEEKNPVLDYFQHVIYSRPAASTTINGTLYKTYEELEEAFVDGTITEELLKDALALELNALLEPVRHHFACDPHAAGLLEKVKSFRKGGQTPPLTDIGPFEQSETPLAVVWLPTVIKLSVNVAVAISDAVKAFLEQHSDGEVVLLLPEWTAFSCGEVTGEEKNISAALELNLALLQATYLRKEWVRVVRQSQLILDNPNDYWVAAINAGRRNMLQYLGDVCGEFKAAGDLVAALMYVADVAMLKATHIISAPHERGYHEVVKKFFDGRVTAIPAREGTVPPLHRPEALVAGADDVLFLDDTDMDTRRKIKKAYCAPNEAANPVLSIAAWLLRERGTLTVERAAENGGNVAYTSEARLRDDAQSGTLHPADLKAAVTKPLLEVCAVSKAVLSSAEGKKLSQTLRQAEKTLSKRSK

[8] = molecular target: T4, Tyrosyl-tRNA synthetase, putative (Trypanosoma cruzi (strain CL Brener)); test: Trypanosoma cruzi tyrosyl tRNA synthetase (TcYRS) SOP; assay type: functional; details: 30 µM
[9] = molecular target: Chromo domain-containing protein 1 (Saccharomyces cerevisiae (strain ATCC 204508 / S288c) (Baker's yeast)) (UniProt P32657); test: ScCHD-1 Enzyme Inhibition Assay; assay type: functional; details: 30 µM; further: in the data most compounds retested in dose-response had high values
Chromo domain-containing protein 1 (Saccharomyces cerevisiae (strain ATCC 204508 / S288c) (Baker's yeast)), sequence (P32657 whole entry, the tested form may be a part): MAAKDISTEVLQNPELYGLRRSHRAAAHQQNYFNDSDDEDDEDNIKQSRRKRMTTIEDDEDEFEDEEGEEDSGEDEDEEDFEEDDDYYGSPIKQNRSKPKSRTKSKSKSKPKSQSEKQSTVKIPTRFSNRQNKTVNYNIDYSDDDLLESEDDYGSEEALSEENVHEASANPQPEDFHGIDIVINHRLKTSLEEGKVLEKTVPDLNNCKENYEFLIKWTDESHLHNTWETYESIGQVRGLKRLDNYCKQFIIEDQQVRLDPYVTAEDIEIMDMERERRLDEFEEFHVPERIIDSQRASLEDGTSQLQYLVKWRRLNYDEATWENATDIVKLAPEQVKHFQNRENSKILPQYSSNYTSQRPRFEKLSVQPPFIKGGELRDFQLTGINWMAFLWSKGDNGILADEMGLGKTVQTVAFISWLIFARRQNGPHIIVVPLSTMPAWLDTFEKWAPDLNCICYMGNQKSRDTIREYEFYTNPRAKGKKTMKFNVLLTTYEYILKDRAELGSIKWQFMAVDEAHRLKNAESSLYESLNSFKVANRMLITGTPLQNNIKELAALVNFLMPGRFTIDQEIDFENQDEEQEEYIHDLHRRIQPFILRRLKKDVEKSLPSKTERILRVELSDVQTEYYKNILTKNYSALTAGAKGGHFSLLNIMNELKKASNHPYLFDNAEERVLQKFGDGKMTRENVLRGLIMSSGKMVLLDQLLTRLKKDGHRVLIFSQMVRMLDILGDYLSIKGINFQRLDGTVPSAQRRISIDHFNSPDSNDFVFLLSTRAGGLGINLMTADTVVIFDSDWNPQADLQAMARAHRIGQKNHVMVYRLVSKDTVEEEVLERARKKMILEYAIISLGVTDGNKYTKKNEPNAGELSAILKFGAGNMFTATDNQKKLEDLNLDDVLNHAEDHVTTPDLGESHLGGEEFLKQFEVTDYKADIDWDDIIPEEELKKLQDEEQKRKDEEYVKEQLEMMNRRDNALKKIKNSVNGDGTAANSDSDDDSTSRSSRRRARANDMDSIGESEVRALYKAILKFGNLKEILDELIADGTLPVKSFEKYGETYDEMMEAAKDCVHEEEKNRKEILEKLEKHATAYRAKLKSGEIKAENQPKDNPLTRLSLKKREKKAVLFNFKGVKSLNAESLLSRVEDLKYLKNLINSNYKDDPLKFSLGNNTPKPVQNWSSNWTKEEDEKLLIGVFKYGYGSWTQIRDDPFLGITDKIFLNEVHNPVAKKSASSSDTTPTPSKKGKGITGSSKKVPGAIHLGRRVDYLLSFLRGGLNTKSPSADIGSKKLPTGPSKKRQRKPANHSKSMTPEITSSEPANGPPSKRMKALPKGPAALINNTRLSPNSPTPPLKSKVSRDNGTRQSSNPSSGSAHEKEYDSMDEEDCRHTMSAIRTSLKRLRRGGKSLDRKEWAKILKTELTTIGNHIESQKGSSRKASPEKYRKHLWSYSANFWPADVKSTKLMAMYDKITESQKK

Protein translocase subunit SecA (Escherichia coli (strain K12)), sequence (P10408 whole entry): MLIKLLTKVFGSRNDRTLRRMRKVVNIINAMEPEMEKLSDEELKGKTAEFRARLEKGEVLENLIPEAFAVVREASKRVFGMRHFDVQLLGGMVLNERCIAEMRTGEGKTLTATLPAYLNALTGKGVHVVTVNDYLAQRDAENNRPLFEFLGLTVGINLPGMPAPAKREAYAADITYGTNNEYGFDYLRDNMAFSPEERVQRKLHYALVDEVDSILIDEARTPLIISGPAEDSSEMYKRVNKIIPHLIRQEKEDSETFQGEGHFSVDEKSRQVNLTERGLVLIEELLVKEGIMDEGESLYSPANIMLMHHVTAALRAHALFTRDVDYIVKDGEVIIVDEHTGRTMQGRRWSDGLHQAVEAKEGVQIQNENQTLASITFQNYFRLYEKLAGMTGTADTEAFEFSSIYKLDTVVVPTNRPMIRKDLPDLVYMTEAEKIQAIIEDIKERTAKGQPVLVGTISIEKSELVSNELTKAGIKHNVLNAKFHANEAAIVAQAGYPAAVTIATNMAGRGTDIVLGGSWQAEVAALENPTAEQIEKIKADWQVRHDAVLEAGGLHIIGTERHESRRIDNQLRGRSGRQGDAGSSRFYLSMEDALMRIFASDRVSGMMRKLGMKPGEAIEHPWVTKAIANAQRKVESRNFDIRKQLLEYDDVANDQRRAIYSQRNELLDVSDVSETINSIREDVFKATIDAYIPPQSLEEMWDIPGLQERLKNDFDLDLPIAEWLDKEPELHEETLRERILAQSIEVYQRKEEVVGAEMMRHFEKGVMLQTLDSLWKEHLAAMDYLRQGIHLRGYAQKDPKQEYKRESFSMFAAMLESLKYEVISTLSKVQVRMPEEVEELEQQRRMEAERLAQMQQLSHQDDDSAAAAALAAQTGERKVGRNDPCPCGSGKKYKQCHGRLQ

Compound | Percent Effect [1] | Percent Effect [2] | Percent Effect [3] | Percent Effect [4] | Percent Effect (Trypanosoma cruzi) | Percent Effect [5] | Percent Effect [6] | Percent Effect (Homo sapiens) | Percent Effect [7] | Percent Effect [8] | Percent Effect [9]
O=C(c1cc(C2CC2)[nH]n1)N1CCN(Cc2ccsc2)CC1 | -5.68% | 21.6% | -3.2% | 10.8% | 10.7% | 1.66% | 14% | 9.93% | 7.92% | 23.2% | -1.29%
c1cncc(-c2nccc(CN3CCCC3)n2)c1 | -0.958% | 6.76% | 11.4% | -5.74% | 2.37% | -22% | 19.5% | -2.71% | 9.68% | 14.3% | -16.2%
CN(C)Cc1cc(=O)n2c(n1)CN(C(=O)Cc1ccsc1)CCC2 | 0.204% | 2.6% | 0.0483% | -0.795% | 0.492% | 1.38% | 6.49% | -22.4% | 1.07% | 1.24% | -2.76%
Cc1ccc(CC(=O)N2Cc3nccn3CC(Cn3cccn3)C2)cc1 (stereo unspecified) | 0.712% | 8.22% | -7.73% | 14.5% | 3.77% | 2.79% | 11.2% | 17.3% | 4.17% | 16.1% | -6.87%
COc1cc(C(=O)N2CCCC(CNS(C)(=O)=O)C2)cc(OC)c1C (stereo unspecified) | -5.54% | 13.5% | 77.8% | -1.48% | 2.74% | 0.802% | 1.26% | 11% | 7.39% | 16.1% | -4.09%
CC(=O)N1CCC(Cc2cnc(-c3c(C)nn(C)c3C)cn2)C1 (stereo unspecified) | -3.33% | 0% | 8.59% | 5.11% | 5.71% | -8.62% | 2.2% | -21.9% | 4.25% | 6.41% | -1.12%
COCCC(=O)N1CC2(CCN(Cc3cccc(Cl)c3)CC2)C1 | -1.79% | 5.33% | 5.28% | 2.57% | -7.09% | 3.03% | 10.8% | 6% | 4.25% | 11.5% | -4.02%
Cc1cnc(N2CC3(CCN(C(=O)c4ccoc4)C3)C2)nc1 | -4.42% | 5.2% | 2.7% | 2.78% | -3.64% | -30.3% | 15% | 1.13% | 0% | 1.24% | -4.73%
Cn1cc(CN2CCCC3(CCN(Cc4cccnc4)C3=O)C2)cn1 (stereo unspecified) | -0.768% | 21.6% | -0.596% | -4.91% | 3.81% | 7.33% | 14% | -9.12% | 1.08% | 12.8% | 1.58%
Cc1cc(C)c(CNC(=O)N2CCN(c3cnccn3)CC2)c(=O)[nH]1 | -7.87% | 18.4% | -1.35% | 2.54% | 6.96% | -1.53% | 12.2% | 11.3% | 3.43% | 9.76% | -9.64%
O=C(C1CCC1)N1CCCC1c1nnc2n1CCCCC2 (stereo unspecified) | -0.546% | 13.5% | -1.97% | -4.28% | 2.34% | 33.3% | 9.89% | 27.9% | 11.9% | 15.8% | 2.32%
CCc1cnc2c(c1NCc1cccc(OC)c1)c(=O)n(C)c(=O)n2C | -0.146% | 23.4% | -3.97% | -14.3% | 0.0986% | -4.52% | 5.74% | 19.2% | 3.17% | 14.1% | -8.85%
Cc1ccc2c(ccn2CCC(=O)N2CCC(C(N)=O)CC2)c1 | -2.26% | 6.67% | 6.01% | 7.91% | -0.393% | -12.2% | 16.6% | -3.73% | 5.29% | 7.69% | -3.32%
OC1(Cn2ccc3ccncc32)CCN(Cc2ccccn2)CC1 | 0.875% | 6.76% | 1.5% | 0.0823% | -10.7% | 2.55% | 8.42% | 17.6% | -1.07% | 9.09% | -2.25%
Cc1ccc(C(=O)N2CCN(S(C)(=O)=O)CC2)cc1N1CCNC1=O | -5.92% | 8% | 3.73% | 15.8% | 2.24% | 5.73% | 15.5% | 16.6% | 6.01% | 11.1% | -6.07%
Cc1cc(=O)n(CC(=O)NCC2CCCO2)c(-c2ccc(F)cc2)n1 (stereo unspecified) | -8.1% | 0% | 1.45% | -2.38% | -3.83% | 2.76% | 7.49% | 22.5% | -1.07% | -3.7% | 3.12%
CCOc1ccccc1OC1CCN(C(=O)c2nc(=O)[nH][nH]2)CC1 | -5.6% | 18.4% | -5.81% | 1.22% | 10.5% | -3.06% | 13.9% | 18.1% | 6.37% | 19.5% | -9.11%
O=C(CN(Cc1cccnc1)CC1CCCO1)Nc1ccc(F)cc1 (stereo unspecified) | -3.61% | 2.74% | 1.19% | 0.415% | -2.35% | -1.82% | 10.3% | 5.96% | 0% | 0% | 0.815%
Cc1ccc(CNC(=O)NCCCn2nc3ccccn3c2=O)s1 | -7.23% | 16.2% | -11% | 15.3% | 6.89% | -18.8% | 5.95% | 7.36% | 6.4% | -70.4% | -16.6%
CCNc1cc2c(nn1)CCN(C(=O)c1cccc3c1OCCO3)C2 | -5.14% | 7.79% | -15.3% | 14.1% | 5.99% | -6.76% | 15.4% | 1.1% | 5.83% | 14.6% | -10.8%
CN(C)CCN1C[C@@H]2CN(C(=O)c3ccsc3)C[C@@H]2C1=O | -7.36% | 5.2% | 0.643% | 5.55% | -3.25% | 0% | 5.66% | 20.3% | 0% | 1.24% | 1.29%
